The list is not random: actives were taken first. Their share in the collection is about 2.5%.
ULK1 primary: inhibitors of human ULK1 kinase | O75385 | AlphaScreen Atg13 phosphorylation by ULK1, luminescence | inhibition, % at 5.96 µM | 30,000 tested, 1.9% active; in the data active means inhibition above about 43%;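 further: 0% = median of compound wells and 100% = no enzyme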
ASK1 inh: inhibitors of human ASK1 kinase; inhibition, % at 7.44 µM; 22,000 tested, 0.99% active; AlphaScreen MKK6 phosphorylation by ASK1, luminescence; AID 1159602; in the data active means inhibition above about 35%;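 further: 0% = median of compound wells and 100% = no enzyme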
Numbers without * were called inactive; x = no result given; ! = not active in a repeat.

SMILES	ULK1 primary	ASK1 inh
Cc1ncn(-c2ccc(Nc3ncc4ccnc(-c5cnn(C)c5)c4n3)cc2)n1	10	0
NC(=O)c1ccc(-c2ccc(C(=O)NCCO)s2)cc1	3	-8
Cc1cnc(-c2ccc(N3CCOCC3)nc2)nc1Nc1ccc(N2CCOCC2)cc1	52*	16
Cc1ncn(-c2ccc(Nc3nccc(-c4ccc(N5CCC6(CC5)OCCO6)c(C#N)c4)n3)cc2)n1	-1	1
Cc1ncn(-c2ccc(Nc3nccc(-c4ccc(N5CCCC(O)C5)c(C#N)c4)n3)cc2)n1 (stereo not given)	80*	-7
CN1CCN(c2ccc(-c3cccc(C(=O)NCCN4CCOCC4)n3)cc2)CC1	15	12
COc1ccc(Nc2nc(NCC3CCCO3)c3ncn(C(C)C)c3n2)cn1 (stereo not given)	-7	-9
Cc1ncn(-c2ccc(Nc3ncc4cccc(-c5ccncc5F)c4n3)cc2)n1	51*	33
c1cc(Nc2nccc(Nc3ccc(N4CCOCC4)cc3)n2)ccn1	28	10
CNC(=O)c1ccccc1Nc1cc(NC(=O)Cc2ccc(OC)cc2)ncc1C(F)(F)F	70*	1
O=C(NCCN1CCOCC1)c1cccc(-n2ncc3cc(Nc4ccccc4)c(N4CCOCC4)cc32)c1	65*	-29
NC(=O)c1cc(N2CCCC2CO)nc2ccccc12 (stereo not given)	5	0
CCCCC(CC)COC(=O)CC(C(=O)OCC(CC)CCCC)S(=O)(=O)O (stereo not given)	54*	x
Cn1nccc1Nc1ncc(C(=O)NCc2nc3ccccc3[nH]2)s1	10	9
N#C/C(=C\c1cccc([N+](=O)[O-])c1)C(=O)Nc1ccc([N+](=O)[O-])cc1Br	45*	x
COc1ccc(CCNc2nc(-c3ccc(OC)nc3)nc3c2ncn3C2CCCCC2)cc1	4	-10
Cc1nc(-c2cccnc2)cc(N(C)Cc2ccccc2)n1	6	x
CC(C)n1cnc2c(NCCO)nc(Nc3ccccn3)nc21	9	-8
Cc1onc(-c2nc(Nc3ccc(-n4cnc(N5CCOCC5)n4)cc3)ncc2Cl)c1-c1cnn(C)c1	-22	14
O=C(NCCCN1CCCC1=O)c1ccnc(Nc2ccncc2)c1	6	6
CC(=O)Nc1ccc(NC(=O)Cc2cn(-c3ccc(NCCCN4CCCC4=O)nn3)c3ccccc23)cc1	44*	5
Cc1cnc(Nc2ccc3ncccc3c2)nc1Nc1ccc2c(c1)OCO2	-11	-29
O=C(Nc1ccccc1)c1cnc(Nc2ccc(-n3ccnc3)cc2)s1	-5	-3
CNC(=O)c1ccc(Nc2cc(Nc3ccccc3C(=O)NC)c(C(F)(F)F)cn2)nc1	87*	-9
CC(C)N(CCNc1cc(Cl)nc(N)n1)C(C)C	-7	-9
SMILES	ULK1 primary	ASK1 inh
Cc1cnc(N2CCCC2CO)nc1NCCc1ccc(O)cc1 (stereo not given)	5	-2
O=C1CCCN1CCCNc1ccnc(NCCCN2CCCC2=O)n1	0	-6
c1cc(-n2cnc(N3CCOCC3)n2)ccc1Nc1ncc2cc(-c3cn[nH]c3)ccc2n1	11	9
c1cc(-c2ccc3cnc(Nc4ccc(-n5cnc(N6CCOCC6)n5)cc4)nc3c2)ccn1	12	5
O=C(O)c1ccccc1Nc1ccccn1	12	x
CCN(CC)C(=O)C1CCCN(c2cc(NCCCN3CCCC3=O)ncn2)C1 (stereo not given)	-4	8
CC(C)c1cc(C(C)C)c(CC(=O)NS(=O)(=O)Oc2c(C(C)C)cccc2C(C)C)c(C(C)C)c1	85*	x
COc1ccc(C(=O)NCc2ccccc2)c(OC)c1	-3	x
O=c1[nH]ccc2c(S(=O)(=O)N3CCCNCC3)cccc12	46*	-18
Cc1noc(C)c1-c1cncc(C(=O)NC2CC2)c1	2	-6
Cn1cc(-c2ccc3cnc(Nc4ccc(-n5cnc(N6CCOCC6)n5)cc4)nc3c2OCCN2CCOCC2)cn1	33	1
Cc1cc(-c2ccc(N=Nc3ccc4c(S(=O)(=O)O)cc(S(=O)(=O)O)c(N)c4c3O)c(C)c2)ccc1N=Nc1ccc2c(S(=O)(=O)O)cc(S(=O)(=O)O)c(N)c2c1O	57*	x
c1ccc(OCCNc2nc(Nc3ncccn3)nc3nc[nH]c23)cc1	5	9
Cn1ncc2cc(Nc3ncc4ccc(-c5cn[nH]c5)cc4n3)ccc21	75*	27
OCCNc1ccnc(N2CCc3ccccc3C2)n1	4	1
COc1ccccc1OCc1nc2ccc(-c3ccnc(N)n3)cc2[nH]1	48*	-1
CCCNc1nc(Nc2ccc(-n3ccnc3)cc2)nc2nc[nH]c12	41	-45
c1cn(-c2ccc(Nc3nc(Nc4ccc(N5CCOCC5)cc4)c4ncn(-c5ccsc5)c4n3)cc2)cn1	46*	21
O=C(Nc1cccc(Nc2nccc(-c3ccc4nc(C5CC5)[nH]c(=O)c4c3)n2)c1)N1CCCC1	51*	1
CC(C)n1cnc2c(NCCc3ccc(O)cc3)nc(Nc3nc4ccccc4n3C)nc21	5	2

Assay outcomes as filed in PubChem.
